Results published in PubChem BioAssay (EPA / NIEHS).
Where “and” joins values, the source holds several entries; their conditions need not be identical. Identical values can stand only once. Calls of active or inactive are those of the source. The calls were made as follows: active = hit-call score of the fitted dose curve at least 0.9, where 1 is the maximum; inactive = score below 0.9.

Read-out: Vascular cell adhesion molecule 1 (VCAM1), VCAM1 (gene 7412)
Assay: BSK_LPS_VCAM1: BioMAP Diversity Plus: LPS Assay for Vascular cell adhesion molecule 1 (VCAM1) Biomarker Activity (AID 2283086)
Conditions: primary human HUVEC with PBMC; actives raise or lower the signal
Procedure: BSK_LPS is a cell-based, multiplexed-readout assay that uses umbilical vein endothelium and peripheral blood mononuclear cells, a human vascular primary cell co-culture, with measurements taken at 24 hours after chemical dosing in a 96-well plate.BSK_LPS_VCAM1 is an assay component measured in the BSK_LPS assay. It measures VCAM-1 antibody related to regulation of gene expression using ELISA technology.Data from the assay component BSK_LPS_VCAM1 was analyzed into 1 assay endpoint. This assay endpoint, BSK_LPS_VCAM1, was analyzed with bidirectional fitting relative to DMSO as the negative control and baseline of activity. Using a type of binding reporter, gain or loss-of-signal activity can be used to understand changes in the signaling as they relate to the gene VCAM1. Furthermore, this assay endpoint can be referred to as a primary readout, because this assay has produced multiple assay endpoints where this one serves a signaling function. To generalize the intended target to other relatable targets, this assay endpoint is annotated to the cell adhesion molecules intended target family, where the subfamily is Immunoglobulin CAM.
The levels of cell surface (or secreted, indicated by the prefix "s") biomarker endpoints were measured by ELISA. Overt cytotoxicity to cells in confluent adherent cultures (all systems other than the BT system) was assessed by measuring total protein levels using sulforhodamine B (SRB) staining in parallel cultures at the time of biomarker measurements, indicated as SRB endpoints. For proliferation assays for adherent cell types, individual cell types are cultured at sub-confluence and relative cell numbers quantified by SRB staining at time points optimized for each system (48 h: 3C and CASM3C systems; 72 h: BT and HDF3CGF systems; 96 h: SAg system). SRB was performed by staining cells with 0.1% SRB after fixation with 10% TCA and reading wells at 560 nm.Viability and proliferation of PBMC (T cells) was quantified by Alamar Blue reduction for the SAg and BT systems. For PBMC viability (referred to as PBMC Cytotoxicity within the assay endpoint names), cells were plated (75,000/well in a 96-well plate) and then chemical samples added for 1 h before addition of activators, SEB and TSST-1 (20 ng/mL final concentration each). Cells were incubated for 90 h. Then, Alamar Blue (20 uL/well) (Invitrogen, Cat DAL1100) was added for 6 h, and the plates were read with a fluorescence microplate reader at 546/580 nm (excitation/emission). For PBMC proliferation, cells were plated and activated as above but incubated for only 16 h prior to addition of Alamar Blue. Plates were read after 6 h.

Row | Structure (SMILES) | outcome | AC50
1 | CCN1CN(CC)CN(CC)C1 | inactive | 
2 | C=CC(=O)OCCCCCCCC(C)C | inactive | 
3 | C1CNCCN1 | inactive | 
4 | CCC1(C)C(=O)N(Cl)C(=O)N1Cl (stereo not given) | inactive | 
5 | Cc1ccc([N+](=O)[O-])cc1N | inactive | 
6 | C=CC(=O)OCC(C)OCC(C)OCC(C)OC(=O)C=C (stereo not given) |  | 8.45 µM (active)
7 | Cc1c(O)cccc1O | inactive | 
8 | O=C(O)C(F)(F)C(F)(F)C(F)(F)C(F)(F)C(=O)O | inactive | 
9 | CCOC(=O)C1=NN(c2ccc(Cl)cc2Cl)C(C)(C(=O)OCC)C1 (stereo not given) | inactive | 
10 | CCCCCCC=O | inactive | 
11 | O=C(Oc1ccccc1)c1ccccc1C(=O)Oc1ccccc1 | inactive | 
12 | CC=C(C)C=CC=C(C)C |  | 20 µM (active)
13 | CCc1cccc(C)c1N(C(=O)CS(=O)(=O)O)C(C)COC (stereo not given) | inactive | 
14 | CC(C)CCCCCOC(=O)CS | inactive | 
15 | C=CCCCCCCCCC=O | inactive | 
16 | CCCCCCCCC(CO)CCCCCC (stereo not given) | inactive | 
17 | CC/C=C\C/C=C\C/C=C\CCCCCCCC(=O)OC |  | 27.3 µM (active)
18 | C[N+](C)(C)CCCNS(=O)(=O)C(F)(F)C(F)(F)C(F)(F)C(F)(F)C(F)(F)C(F)(F)C(F)(F)C(F)(F)F |  | 45 µM (active) and 49.6 µM (active)
19 | COc1ccc(C(=O)/C(Br)=C\C(=O)O)cc1 |  | 20 µM (active)
20 | CC=C(C)C(C)=O | inactive | 

Row | Structure (SMILES) | outcome | AC50
21 | CC(CCC(=O)O)(c1ccc(O)cc1)c1ccc(O)cc1 | inactive | 
22 | COC(OC)(C(=O)c1ccccc1)c1ccccc1 | inactive | 
23 | CC(c1cc(C(C)(C)C)cc(C(C)(C)C)c1O)c1cc(C(C)(C)C)cc(C(C)(C)C)c1O | inactive | 
24 | c1ccc2c(c1)[nH]c1ccccc12 | inactive | 
25 | c1ccc(Nc2cccc3ccccc23)cc1 |  | 32.5 µM (active) and 28.1 µM (active)
26 | CC(C)C(=O)OCCc1ccccc1 | inactive | 
27 | Nc1ccc(C(=O)O)cc1 | inactive | 
28 | CC(C)[N+](C)(CCOC(=O)C1c2ccccc2Oc2ccccc21)C(C)C | inactive | 
29 | Fc1ccc(Br)cc1 | inactive | 
30 | CCCC(C)C(=O)OCC (stereo not given) | inactive | 
31 | CC1=CC=C(C(C)C)CC1 | inactive | 
32 | Nc1nc(N)nc(-c2ccccc2)n1 | inactive | 
33 | CCCCC1C(=O)N(c2ccccc2)N(c2ccccc2)C1=O | inactive | 
34 | Oc1c(Cl)cc(Cl)c(Cl)c1Cl |  | 20 µM (active)
35 | O=C(Cl)c1c(Cl)c(Cl)c(C(=O)Cl)c(Cl)c1Cl | inactive | 
36 | Clc1cc(Cl)c(Cl)c(Cl)c1Cl | inactive | 
37 | Nc1cccc(N)n1 | inactive | 
38 | c1ccc2sc(SSN3CCOCC3)nc2c1 | inactive | 
39 | CC/C=C\CCOC(=O)c1ccccc1O |  | 37.9 µM (active)
40 | CCCCCC1=CCCC1=O |  | 24 µM (active)
